Data as given in PubChem BioAssay AID687038 (Broad Institute, 2013).

assay: miR-21 levels after miR-122 inhibitor treatment, dose response, selectivity assay for miR-122 inhibitor project, cell-based, Huh7, RT-qPCR, dry powder (AID 687038); conditions: Huh7 miR-21 levels, qRT-PCR, 48 h; series mostly up to 35 µM; relative miR-21 level (fold): at the top concentration;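 active means curve showing a falling signal whose half-maximal concentration is at most twice the top valid dose; inconclusive means flat curve with a moderate drop, or an unreliable fit; inactive means the rest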

Relative miR-21 level (fold), inactive:
CCOC(=O)N1CCC(NC(=O)c2ccc3c(c2)sc2nc(-c4ccccc4)cn23)CC1 1 fold, C[C@H]1CN([C@@H](C)CO)S(=O)(=O)c2ccc(C#Cc3ccncc3)cc2O[C@H]1CN(C)C(=O)C1CCOCC1 0.804 fold, COCC(=O)N(C)C[C@H]1Oc2cc(-c3ccccc3F)ccc2S(=O)(=O)N([C@H](C)CO)C[C@H]1C 1.56 fold, C/C=C/c1cnc2c(c1)C(=O)N([C@@H](C)CO)C[C@H](C)[C@H](CN(C)S(=O)(=O)c1ccc(OC)cc1)O2 1.01 fold, O=C(c1ccc(CNc2c(NC3CCCCC3)c(=O)c2=O)cc1)N1CCc2ccccc21 0.61 fold, O=C(c1ccc(CN2CCOCC2)cc1)N1CCc2ccccc21 1.02 fold
